Assay results published in ChEMBL document CHEMBL4296182, “CO-ADD screening of NIH NCI Diversity Set V”.
For part of these data: Results with a measured potency or affinity are listed apart.

Assays:
Staphylococcus aureus = assay: Antibacterial activity against Staphylococcus aureus MRSA ATCC 43300 (CO-ADD:GP_020); MIC in CAMBH media using NBS plates, by Resazurin F(560/590); assay type: functional; details: Concentration 20 uM, ASSAY_TEST Inhibition of Bacterial Growth, detection method Resazurin, Fluorescence (ex560/em590), MEDIA CAMHB, plate type 384well, CORNING #3640, time 18 hr
Acinetobacter baumannii = assay: Antibacterial activity against Acinetobacter baumannii ATCC 19606 (CO-ADD:GN_034); MIC in CAMBH media using NBS plates, by Resazurin F(560/590); assay type: functional; details: Concentration 20 uM, ASSAY_TEST Inhibition of Bacterial Growth, detection method Resazurin, Fluorescence (ex560/em590), MEDIA CAMHB, plate type 384well, CORNING #3640, time 18 hr
Escherichia coli = assay: Antibacterial activity against Escherichia coli ATCC 25922 (CO-ADD:GN_001); MIC in CAMBH media using NBS plates, by Resazurin F(560/590); assay type: functional; details: Concentration 20 uM, ASSAY_TEST Inhibition of Bacterial Growth, detection method Resazurin, Fluorescence (ex560/em590), MEDIA CAMHB, plate type 384well, CORNING #3640, time 18 hr
Klebsiella pneumoniae = details: Concentration 20 uM; ASSAY_TEST Inhibition of Bacterial Growth; detection method Absorption (OD600); MEDIA CAMHB; plate type 384well; NBS; CORNING #3640; time 18 hr
Candida albicans = details: 20 µM
Cryptococcus neoformans = details: Concentration 20 uM; ASSAY_TEST Inhibition of Fungal Growth; detection method Resazurin; Absorption (OD600-OD570); plate type 384well; NBS; CORNING #3640

| SMILES | Inhibition (Staphylococcus aureus) [%] | Inhibition (Acinetobacter baumannii) [%] | Inhibition (Escherichia coli) [%] | Inhibition (Klebsiella pneumoniae) [%] | Inhibition (Candida albicans) [%] | Inhibition (Cryptococcus neoformans) [%] |
| --- | --- | --- | --- | --- | --- | --- |
| c1ccc2c(c1)Nc1cc3ccccc3cc1S2 | 1.39 | -1.02 | 3.79 | 5.14 | -0.01 | -3.36 |
| O=C1CCC(c2ccccc2)(c2ccccc2)CC1 | -6.5 | -6.38 | 1.3 | -0.79 | -1.35 | -9.68 |
| O=C(/C=C/c1cccnc1)/C=C/c1cccnc1 | 16.75 | 4.07 | 0.92 | 20.07 | 31.4 | -2.05 |
| CNC(=O)c1nn(C)c(=O)[nH]c1=O | 3.46 | -10.49 | 19.05 | 15.09 | 4.6 | -7.3 |
| N[C@H](C(=O)O)[C@H]1ON=C(Cl)[C@@H]1O | 11.62 | -0.47 | 10.43 | 5 | 2.6 | -3.55 |
| COc1ccc(NC2=NC(C)(CO)CS2)cc1 (stereo not given) | 33.41 | -4.98 | 1.2 | 15.06 | 1.85 | 5.77 |
| Cc1cc(C)c2c(SC(C)C)nc(N)nc2n1 | -0.52 | -6.63 | 2.33 | 4.23 | 0.54 | -10.66 |
| Nc1ccc(C(=O)C(=O)c2ccc(N)cc2)cc1 | -28.54 | -4.51 | -16.8 | 1.88 | 2.62 | 25.61 |
| O=C(Nc1ccc(NC(=O)c2ccncc2)cc1)c1ccncc1 | 23.04 | -1.2 | 8.24 | 15.75 | 1.6 | -0.9 |
| Cc1ccc(C2C=CC(C#N)=CN2Cc2ccccc2)cc1 (stereo not given) | 18.9 | -15.76 | 11.73 | 11.58 | -1.48 | -7.94 |
| COc1cc(C(=O)C(=O)c2ccc(O)c(OC)c2)ccc1O | -3.81 | -13.36 | 16.47 | 8.6 | 1.86 | -17.88 |
| Oc1ccccc1-n1c(-c2ccccc2)ccc1-c1ccccc1 | 3.47 | 1.43 | 1.29 | 19.15 | 11.1 | -2.48 |
| Cc1c(C(C)(C(=O)O)c2c(C)n(C)c3ccccc23)c2ccccc2n1C | 11.46 | 7.57 | 2.78 | 3.48 | 9.04 | -5.48 |
| CC(=O)OC1C=CCC2C(=O)c3cccc(O)c3C(O)C12 (stereo not given) | -1.42 | -10.27 | 6.95 | 7.69 | 6.66 | -16.38 |
| Nc1nc(Cl)cc(Nc2ccccc2Cl)n1 | 12.37 | 13.94 | -7.98 | 12.81 | 7.79 | 1.11 |
| Oc1nc2ccccc2n1C1=CCNCC1 | -11.2 | -15.97 | 0.33 | 8.73 | 2.14 | -5.4 |
| CCOC(=O)Cc1csc2nc(-c3ccccc3)nn12 | -0.44 | -7.19 | 5.98 | -2.91 | 3.06 | -9.7 |
| CN1CCN(C(=O)/C=C/c2ccc([N+](=O)[O-])o2)CC1 | 14.1 | 5.92 | -7.59 | 6.31 | 3.54 | 10.04 |
| c1ccc(-c2ccc3c(c2)NC(C2Nc4cc(-c5ccccc5)ccc4O2)O3)cc1 (stereo not given) | 3.85 | 1.02 | 2.77 | 24.34 | -1.54 | -14.91 |
| NS(=O)(=O)c1ccc(Cl)cc1[N+](=O)[O-] | -0.55 | -3.88 | 8.03 | 12.78 | 3.7 | 15.75 |
| NS(=O)(=O)c1ccc(/N=N/c2c(O)c(C(=O)O)cc3ccccc23)cc1 | -3.85 | 10.2 | -7.6 | 18.16 | -3.08 | -0.96 |
| Nc1ccc(-c2nc3nc(N)nc(N)c3nc2-c2ccc(N)cc2)cc1 | 11.99 | -8.41 | -0.05 | 5.53 | 0.39 | -7.52 |
| Nc1ccc(NC(=O)c2ccc(C(=O)Nc3ccc(N)cc3)cc2)cc1 | 11.02 | -8.34 | 15.83 | 3.68 | 40.4 | 10.38 |
| CCSc1ncc(CO)c(N)n1 | 4.68 | -13.15 | 2.64 | 10.1 | 0.06 | 1.67 |
| C(=C\c1ccccn1)/c1ccccn1 | -7.74 | -5.17 | -19.26 | 9.47 | 4.3 | 26.47 |
